Drawing on PubChem BioAssay (NCI), this text covers growth for 40 compounds.

Values joined by “and” are separate entries in the source; they are usually repeats but may differ in a detail not shown here. Equal values may be shown once. This is part of a sample that, as a whole, favours compounds with a hit. Of some 83,000 tested, about 20% had one in any assay.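 Growth was measured after 48 h exposure to one concentration of compound in 96-well plates. Values under 10 count as active.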 Active and inactive are the calls of the source.

This experiment has as its system MDA-MB-468 breast. Put plainly: NCI-60 one-dose screen, 48 h (100 = growth as untreated, 0 = no growth, -100 = all killed). The conditions noted are these: 10 µM unless noted.
On to `CC[C@H](C)[C@H](NC(=O)[C@H]1CCCCN1C)C(=O)N(C)[C@H](C[C@@H](OC(C)=O)c1nc(C(=O)NC23CC(C(=O)OC)(C2)C3)cs1)C(C)C`, for which the growth is 4.52% (active).

With `CC(=O)N(C)C1=Nc2ccc(Cl)cc2C(c2ccccc2)=[N+]([O-])C1`, the growth is 111% (inactive).

On to `CC(C)=CCC/C(C)=C/C=N\N=C(/N)N[N+](=O)[O-]`, for which the growth is 103% (inactive).

As for `Clc1ccc(COC(Cn2ccnc2)c2ccc(Cl)cc2Cl)cc1` (stereo not given), the growth is 39.7% (inactive).

With `CC[C@H](C)[C@@H]([C@@H](CC(=O)N1CCC[C@H]1[C@H](OC)[C@@H](C)C(=O)N[C@H](C)[C@@H](O)c1ccccc1)OC)N(C)C(=O)[C@@H](NC(=O)[C@@H](NC)C(C)C)C(C)C`, the growth is 37% (inactive).

In the case of `COc1cc(NCCCN=C(N)N)c2ncccc2c1`, the growth was -37.1% (active).

For `O=[N+]([O-])c1ccc(F)c([N+](=O)[O-])c1F`, the growth was 98.6% (inactive).

Take `Cn1cc(C(=O)C[n+]2ccccc2)c2ccccc21`: the growth was 88% (inactive).

Turning to `COc1cc(N(CCCl)CCCl)ccc1C=Nc1ccccc1C(=O)O`, the growth is 63.3% (inactive).

In the case of `CC12CCC(=O)C=C1C(O)CC1C2CCC2(C)C(O)CCC12` (stereo not given), the growth was 104% (inactive).

Turning to `O=C1C(=O)c2ccccc2-c2ccccc21`, the growth was -85.6% (active).

`CCCCCCCCOC(=O)CCN1CC1`: the growth was 100% (inactive).

Regarding `CNc1ccc(C(=O)CC(O)CCC(C)C2OC(=O)CC(O)CC(=O)CC(O)CC(O)CC(O)CC(O)CC3(O)CC(O)C(C(=O)OC)C(CC(O[C@@H]4O[C@H](C)[C@@H](O)[C@H](N)[C@@H]4O)/C=C/C=C/C=C/C=C/C=C/C=C/C=C/C2C)O3)cc1` (stereo not given in full), the growth was 36.5% (inactive).

Take `N#C[S-].[Au+].c1ccc(CN2[CH-]N(Cc3ccccc3)C(c3ccccc3)=C2c2ccccc2)cc1`: the growth is -3.8% (active).

Take `CC[C@H](C)[C@H](NC(=O)C12C3C4C1C1C2C3C41NC)C(=O)N(C)[C@H](C[C@@H](OC(C)=O)c1nc(C(=O)N[C@@H](Cc2ccccc2)C[C@H](C)C(=O)OC)cs1)C(C)C` (stereo not given in full): the growth was 1.25% (active).

Consider `Cc1ccc(S(=O)(=O)F)cc1C(=O)O`, for which the growth was 92.5% (inactive).

As for `CC(=O)[O][Hg][c]1nc2c(c(=O)n(C)c(=O)n2C)n1C`, the growth is 102% (inactive).

For `O=C1C=C2C(=CCOC2O)O1` (stereo not given), the growth is -55.5% (active).

For `OCCNC1CCCCC1`, the growth is 109% (inactive).

Turning to `Cn1cnnc1[S-].[Au+].c1ccc([PH+](c2ccccc2)c2ccccc2)cc1`, the growth was -49.1% (active).

For `O=C(CC1(O)C(=O)Nc2ccc(Br)cc21)c1ccc(C(=O)NCC2CCC3(CC2)OOC2(CCCCC2)OO3)cc1` (stereo not given), the growth was 48.7% (inactive).

For the compound `COc1ccc(C(O)(C(=O)O)c2ccc(OC)cc2)cc1`, the growth was 104% (inactive).

On to `Cc1cc([N+](=O)[O-])c2ccccc2[n+]1[O-]`, for which the growth is -55.7% (active).

For the compound `O=[N+]([O-])c1cc(Cl)c(Cl)cc1Cl`, the growth was 102% (inactive) and 104% (inactive).

As to `CC(=O)O[C@H]1C(=O)[C@@]2(C)[C@H]([C@H](OC(=O)c3ccccc3)[C@]3(O)C[C@H](OC(=O)[C@H](OC(=O)OC[C@H]4COC(C)(C)O4)[C@@H](NC(=O)c4ccccc4)c4ccccc4)C(C)=C1C3(C)C)[C@]1(OC(C)=O)CO[C@@H]1C[C@@H]2O`, the growth is -16.3% (active).

On to `NC(Cc1ccc(O)cc1)C(=O)N/N=C/c1ccc(N(CCCl)CCCl)cc1` (stereo not given), for which the growth was 19.7% (inactive).

For the compound `CCOP(=O)(NC)OCC`, the growth is 94.2% (inactive).

Turning to `O1[As]2O[As]3O[As]1O[As](O2)O3`, the growth was -63.2% (active).

Take `CN1[C@@H](CC(=O)c2ccccc2)CCC[C@H]1CC(=O)c1ccccc1`: the growth was 101% (inactive).

For `O=C(N/N=C/c1ccc([N+](=O)[O-])o1)c1cc([N+](=O)[O-])cc([N+](=O)[O-])c1O`, the growth is 92.1% (inactive).

As to `Oc1ccc(Br)cc1CN1CCN(Cc2ccc(Cl)cc2)CC1`, the growth was 95.9% (inactive).

`CC[CH2][Sn]([Cl])([Cl])[CH2]CC.Oc1ccccc1C=NCCN=Cc1ccccc1O`: the growth is -59.7% (active) and -33.9% (active).

Turning to `O=[P+](O)c1cccnc1`, the growth was 99.1% (inactive).

Consider `O=C1NC(=S)NC(=O)C1=Cc1ccccc1`, for which the growth is 117% (inactive).

`CCCCn1c(=O)c(C(=O)NCc2ccccc2Cl)c(O)c2ccccc21`: the growth was 70.6% (inactive).

As for `CC1(C)C=Cc2c(ccc3c2[N+]([O-])=C2C3=C[C@@]34NC(=O)[C@]5(CCCN5C3=O)C[C@@H]4C2(C)C)O1`, the growth is 8.16% (active).

Turning to `COc1cc(/C=C\[N+](=O)[O-])ccc1O`, the growth was 4.87% (active) and 65.1% (inactive).

Take `O=C(CCCc1ccc(N(CCCl)CCCl)cc1)OCc1ccccc1`: the growth was 87% (inactive).

On to `NC(=O)OCC(CO)(c1ccccc1)c1ccccc1`, for which the growth was 93.8% (inactive).

For the compound `O=[N+]([O-])c1ccc2scc3c4ccccc4nc-3c2c1`, the growth was -84.5% (active).
